In the supplement of paper PMC6555819:

Tests used:
Experiment in all cases: PBM binding z-score (relative to random genomic background probes); higher = stronger binding; sequences stand for … in GC…GCGATTGACAGCGTAGAATGAAGG
[1] = test system: RARb homodimer (NR concentration 270 nM)
Method in brief: (§1)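 Regression normalization was applied to scanned fluorescence from custom Agilent 4×180K protein-binding microarrays. Before scanning, arrays were incubated 1 h with ligand-free nuclear receptor dimers, and binding was detected with antibodies against each partner (one per run). Binding z-scores use the random background probes as reference.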

[2] = test system: RARg:RXRa (NR concentration 270 nM, RXRa partner concentration 90 nM)
Method in brief: as §1

[3] = test system: RARg homodimer (NR concentration 270 nM)
Method in brief: as §1

[4] = test system: RXRa DBDmut IVT, anti-RXR (DBD mutation: RXRa K156A/R161A, NR concentration 90 nM)
Method in brief: as §1

[5] = test system: RXRa homodimer (NR concentration 180 nM)
Method in brief: as §1

[6] = test system: THRa:RXRa (NR concentration 90 nM, RXRa partner concentration 90 nM)
Method in brief: as §1

[7] = test system: THRa homodimer (NR concentration 90 nM)
Method in brief: as §1

[8] = test system: VDR homodimer (NR concentration 270 nM)
Method in brief: as §1

Sequence | PBM binding z-score [1] | PBM binding z-score [2] | PBM binding z-score [3] | PBM binding z-score [4] | PBM binding z-score [5] | PBM binding z-score [6] | PBM binding z-score [7] | PBM binding z-score [8]
TCTAGTTAGTCACGGAGGTCACACACGACGGGTA | 3.95 | 3.7 | 3.44 | 1.24 | 4.28 | 3.56 | 2.59 | 1.97
CGTCCAAGGTCTTAGGAGGTCAGTGAAGACAGAT | 3.12 | 2.51 | 2.68 | 0.709 | 2.01 | 4.13 | 1.15 | 1.33
GCTAGTTGGTCAGTAAAAGGTCGCACACCGGTCG | 2.98 | 2.68 | 1.8 | 0.145 | 1.95 | 1.61 | 0.192 | 0.447
TTACCCAGGTGAAAGGTCGTTGATGCACGCCTTG | 2.56 | 3.48 | 1.53 | 0.677 | 4.51 | 3.2 | 1.26 | 1.66
CCTTACGGGTCAAGGTGATAGCACGGGTGGTACG | 3.13 | 4.81 | 4.64 | 0.497 | 5.2 | 2.94 | 0.765 | 0.801
GCTCGGACGACAAGGTCAGAGCTTTGTCCGTAGA | 2.73 | 2.72 | 3.07 | 0.365 | 2.23 | 2.54 | 0.94 | 0.617
CAAGCTAGGTCACGAAAGGTCAAAGTCGAATGAC | 5.98 | 8.18 | 8.58 | 2.43 | 8.62 | 5.11 | 2.29 | 3.61
CGTCCAAGGTCATAGGAGGTCAGTGTAGACAGAT | 5.63 | 6.73 | 7.24 | 3.82 | 6.53 | 5.46 | 3.59 | 4.71
AGAATGACGTTATTAAGATCAGGGAATTGCGGTC | -0.448 | -0.146 | 0.0594 | -0.095 | -0.18 | -0.42 | -0.892 | -0.318
GCGACTGGGGCTAAGCAGGTTACCATAAGGTTGG | 0.946 | 0.126 | 0.179 | -0.481 | -0.00806 | 1.12 | 0.145 | -0.2
AGAATGTGGTTAAGATCAGGGAAACAGAATACAT | 0.296 | 0.287 | 0.502 | -0.315 | -0.0174 | 0.458 | -0.00414 | 0.151
ACTTACGGGTCAACCAGGTTATAGCACGCGTATA | 3.43 | 5.74 | 5.08 | 2.31 | 6.13 | 3.79 | 0.987 | 2.74
ATCTCTAGGTAAAGATAGTTCAGTCAATGCAAAT | 0.999 | 0.494 | 0.808 | 0.26 | 0.151 | 0.889 | -0.0396 | 0.66
CCGACTGGGGCAAAAGTTACCATACTCAGTACGA | 0.168 | 0.333 | 0.253 | 0.584 | 0.278 | -0.144 | -0.251 | -0.248
CGTCAAGGTTCAAGGTAACGTAACAGAAAGCAGC | 1.73 | 3.11 | 2.71 | 4.1 | 3.11 | 2.61 | 1.01 | 3.6
TTAGCAAGGTGAAGGTCGTTGATCCCTCTGTAGA | 1.68 | 1.09 | 1.04 | -0.172 | 1.53 | 2.03 | 0.432 | 0.356
CCTTACGGATCAAGGTTATAGCACGGGTGGTACG | 0.857 | 0.538 | 0.518 | -0.178 | 0.793 | 1.16 | 0.694 | 0.886
TCATAAAGGTAAAAGGTGAAAGTCGGTGTGGTAA | 2.25 | 2.87 | 1.28 | 1.94 | 4.16 | 2.34 | 0.408 | 0.435
CAAACTAGGTCAAGCGGTCAAAGTCCGCTTCCCG | 4.55 | 5.64 | 6.19 | 1.57 | 4.04 | 3.23 | 0.992 | 1.5

Sequence | PBM binding z-score [1] | PBM binding z-score [2] | PBM binding z-score [3] | PBM binding z-score [4] | PBM binding z-score [5] | PBM binding z-score [6] | PBM binding z-score [7] | PBM binding z-score [8]
ACAGACAGGTGATGAAGGTCACTCAGGCTATCAT | 3.75 | 3.15 | 2.94 | 0.355 | 2.67 | 2.81 | 0.677 | 1.51
ACTCTTAGTTGAGACGAGGGCAACCGATAGGTTG | 1.14 | 0.56 | 0.695 | 0.403 | 0.46 | 2.59 | 0.356 | 0.844
CGAACTAGGTCATCCAGGACAGTGCATACATTGA | 3.21 | 4.04 | 4.52 | 2.45 | 2.88 | 3.65 | 2.06 | 2.29
CAAACTAGGTCATCGGAAGGTCAAAGTCCGCATG | 5.46 | 8.08 | 6.47 | 2.25 | 5.58 | 4.2 | 2.3 | 3.67
ATATGTAGGTTATCGGGTCATTCGGTTTGCGCAT | 2.88 | 3.2 | 2.3 | 1.52 | 3.53 | 3.28 | 2.94 | 4.19
CCAGACAGGTGAAAGCTAACTCAGTCTGGTACGC | -0.273 | 0.135 | 0.254 | -0.328 | 0.326 | -0.0859 | -0.832 | -0.146
CCTATTAGTTGACCATAAGGGCAACCGAAGCTCG | 2.05 | 1.31 | 0.855 | 0.655 | 1.02 | 2.02 | 1.34 | 1.07
CGTCCAAGGTCAAGTTCAGTGAAAGAGACTCGAA | 4.68 | 6.6 | 7.17 | 4.31 | 6.26 | 3.99 | 2.87 | 4.75
ATCTCTAGGTAAAGATAGTTCAGTGATTGCAAAT | 1.2 | 0.619 | 0.722 | 0.503 | 0.395 | 0.879 | 0.445 | 0.789
ATCGAAAGGTCGAAGGTGAGTATCCCCACCCGAA | 2.43 | 3.95 | 3.71 | 0.658 | 4.73 | 2.36 | 0.377 | 0.132
TCTATTAATTGATTAGGGCAACCGAAACAGCGGA | 0.555 | 0.404 | 0.432 | 0.717 | 0.315 | 0.691 | 0.741 | 1.36
AGTCAAAGTTCAGGACGTGGTAACGTAAAGCACG | 3.13 | 4.04 | 4.85 | 2.76 | 2.67 | 2.37 | 0.614 | 1.49
CGAACGAGGGCATGAGTCGATAGCAAATGCCGAT | 0.648 | 0.901 | 1.41 | 1.99 | 0.869 | 0.888 | -0.267 | 0.974
CGAACGAGGGCATGAATTGATAGCAAATGCCGAT | 0.244 | 0.899 | 1.3 | 2.24 | 0.708 | 0.857 | -0.496 | 0.297
TCTAGTTGGCCAAAGGTCACACACTCGAAATGCG | 5.04 | 6.5 | 6.31 | 1.5 | 7.78 | 3.78 | 1.77 | 2.27
TCATATAGGTAAACAGGTGAAAGACCGTAAGTTA | 0.437 | 0.712 | 0.452 | 1.32 | 1.17 | 0.539 | 0.114 | 0.225
CAAACTAGGTCAAGAGGTCATAGTCCGCTTCCCG | 5.49 | 7.6 | 7.08 | 2.78 | 7.48 | 4.35 | 2.59 | 3.82
CCGACTGGGGCAAAGGTTACCGTACTCAGTACGA | 2.03 | 3.44 | 1.64 | -0.356 | 3.45 | 1.7 | -0.542 | -0.111
ACTAGCAGGCCGAGTTTGGGTCACTCAAACAAAG | 1.65 | 1.04 | 0.63 | -0.134 | 0.562 | 2.17 | 0.853 | 0.396

Sequence | PBM binding z-score [1] | PBM binding z-score [2] | PBM binding z-score [3] | PBM binding z-score [4] | PBM binding z-score [5] | PBM binding z-score [6] | PBM binding z-score [7] | PBM binding z-score [8]
AGAACGAGGGCAATGAGTTGAAAGCACGGGTGGC | 1.14 | 1.26 | 1.51 | 2.17 | 1.07 | 1.22 | -0.343 | 3
ATCTCAAGGTAACCAAGTTCAGTGAATGCCGAAC | 1.51 | 1.21 | 1.06 | 1.01 | 0.816 | 2.24 | 1.06 | 3.2
ATATGTAAGTTATCGGGTCATTCAGTTTGCGCAT | 2.48 | 2.12 | 1.48 | 1.61 | 2.59 | 3.24 | 2.84 | 3.74
TCTATTAGTGGAAGGGCAACCGACGAGTCCGTTT | 1.21 | 0.443 | 0.673 | 1.28 | 0.619 | 0.13 | 0.0131 | 1.3
CCTCACGGGTCACGAGGTTATAGCACGACGAGCG | 3.79 | 5.79 | 5.33 | 1.43 | 6.4 | 3.36 | 1.24 | 2.22
CAAGACAGGTGAAAGGTAACTCAGTCTGGTACGC | 0.906 | 1.58 | 0.784 | -0.244 | 2.35 | 1.2 | 0.0377 | -0.217
TGAATGAGGATATAAGATCAGGGAACGTTGCAAA | -0.689 | 0.125 | 0.402 | -0.562 | 0.189 | 0.534 | -0.316 | -0.0248
TCTTGTCGATCAAAGGTTAAGAAAGCCGAAGCCT | 1.49 | 2.01 | 0.765 | 0.676 | 2.43 | 1.33 | -0.0604 | 0.0763
GATGCAGGGTCAAGGCCAGAGTACGCGTATTGAT | 3.44 | 5.2 | 4.79 | 1.98 | 5.72 | 3.46 | 0.878 | 1.78
TCTCGGAGGACACGAAGGGTCAGAGCTCGACATC | 3.84 | 3.26 | 3.44 | 0.595 | 2.4 | 2.92 | 0.541 | 0.624
TCTCGGAGGACACGAAAGGTCAGAGCACGACATC | 4.5 | 5.01 | 5.15 | 1.04 | 4.09 | 3.67 | 1.29 | 1.49
CGAACGAGGGCATGACTTGATAGCAAATGCCGAT | 0.668 | 1.26 | 1.54 | 2.16 | 0.981 | 1.2 | -0.168 | 0.849
CCTACTGGGCCAAGGTCAATGATCAGTCAAAGCA | 3.38 | 3.51 | 3.62 | 0.404 | 3.12 | 3.18 | 1.77 | 1.61
CGAGCTAGGTCATTGACAGGACAGTGAATAGTAA | 2.77 | 4.67 | 4.49 | 2.43 | 2.37 | 2.7 | 0.527 | 1.23
GCTAGCGGGCCATTTGGGTCACTCAATGACGGGC | 1.54 | 0.986 | 1.19 | -0.841 | 0.742 | 1.94 | 0.129 | 0.0296
CCTATTAGGTGACCATAAGGGCAACCGAAGCTCG | 2.13 | 2.09 | 1.22 | -0.22 | 1.08 | 2.64 | 1.52 | 0.127
GCTCGGAGGACAAGGTCAGAGGTTTGTCCGTAGA | 3.27 | 3.12 | 3.27 | 0.666 | 2.53 | 3.07 | 1.42 | 1.2
CGTCCAAGCTCAGAGAGGTCAGTGAATGCCGAGT | 3.56 | 2.72 | 2.99 | 0.551 | 2.36 | 2.19 | 0.794 | 2.2
ATCTCTAGGTAAAAGTTCGGTGAATCCCGAGGAT | 0.446 | 0.536 | 0.526 | 0.2 | 0.463 | 0.583 | 0.177 | 0.68
